In PubChem BioAssay AID1903 (Southern Research Specialized Biocontainment Screening …, 2009):
Among all 310,000 compounds or so, about 1,200 (0.39%) were called active. How the calls were made is not given here. These entries were drawn from the full list. Measured potencies and affinities stand elsewhere.

Each compound was assayed against Large T antigen (Simian virus 40) (UniProt P03070) (assay: TAg ATPase/helicase activity blockers – biochemical (AID 1903)). Settings: SV40 large T antigen ATPase/helicase inhibition assay; at 20 µM; hits give high values.
Chain of Large T antigen (Simian virus 40) (P03070 whole entry, looked up): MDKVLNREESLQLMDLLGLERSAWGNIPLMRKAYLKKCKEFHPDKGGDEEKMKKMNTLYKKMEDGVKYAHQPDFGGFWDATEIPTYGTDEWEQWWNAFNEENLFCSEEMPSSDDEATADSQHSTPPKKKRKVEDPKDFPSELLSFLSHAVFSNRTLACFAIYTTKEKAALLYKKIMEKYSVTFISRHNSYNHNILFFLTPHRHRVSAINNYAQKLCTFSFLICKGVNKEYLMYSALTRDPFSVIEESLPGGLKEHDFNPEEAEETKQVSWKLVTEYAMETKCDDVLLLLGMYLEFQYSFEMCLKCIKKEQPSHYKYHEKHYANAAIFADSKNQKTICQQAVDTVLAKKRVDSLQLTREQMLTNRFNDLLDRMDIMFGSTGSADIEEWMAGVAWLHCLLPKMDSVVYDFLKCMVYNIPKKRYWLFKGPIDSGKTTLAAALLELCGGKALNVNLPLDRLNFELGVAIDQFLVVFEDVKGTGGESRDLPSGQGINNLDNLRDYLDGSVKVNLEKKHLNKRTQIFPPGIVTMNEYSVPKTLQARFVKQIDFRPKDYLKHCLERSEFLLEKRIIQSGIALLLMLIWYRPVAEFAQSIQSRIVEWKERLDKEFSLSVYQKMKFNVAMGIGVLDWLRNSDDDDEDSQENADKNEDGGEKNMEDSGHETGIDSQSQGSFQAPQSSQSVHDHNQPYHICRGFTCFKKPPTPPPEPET

inhibition, inactive:
CCOC(=O)N1CCN(c2cc(=O)n(-c3ccc(OC)cc3)c(=O)[nH]2)CC1 -2.27%, Cc1ccccc1CNC(=O)Cn1ccc2cc(S(=O)(=O)N3CCCCCC3)ccc21 5.82%, O=C(COC(=O)c1ccc(CO)cc1)Nc1ccc(OC(F)F)cc1 -2.98%, Cc1nnc(NC(=O)CCS(=O)(=O)c2ccccc2)s1 19.4%, Cn1c(CO)nc2cc(N)ccc21 24.9%, Nc1ccc2c(c1)nc(Cc1ccccc1)n2CCO 32.4%, Cn1ccnc1Sc1cc(Cl)ccc1[N+](=O)[O-] 1.59%, CCOC(=O)C1=NN(C(C)=O)C2(CC(=O)N(c3ccc(C)c(C)c3)C2=O)C1 (stereo not drawn) 10.2%, O=C(NCC1CCCO1)C1CCN(C2CCN(C3CCCCCC3)CC2)CC1 (stereo not drawn) 6.53%, CSc1nc(C)c(CCOCc2ccc(F)cc2)c(=O)[nH]1 6.59%, COc1ccccc1N1C(=O)C2CC(C)=C(C)CC2C1=O (stereo not drawn) 6.96%, COc1ccccc1N1C(=O)CC(Sc2nc(C)cc(C)n2)C1=O (stereo not drawn) 5.59%, CCCCOc1ccc(C2(C)NC(=O)NC2=O)cc1 (stereo not drawn) 3.93%, COc1ccc(S(=O)(=O)N(CC(=O)NCc2ccncc2)c2ccc(C)cc2)cc1OC 7.04%, CN(CC(=O)Nc1ccc(F)cc1)C(=O)COC(=O)Cc1cccs1 8.61%, O=C(C1=NN[C@@H]2C(=O)N(c3cccc(F)c3)C(=O)[C@H]12)C(c1ccccc1)c1ccccc1 1.36%, Cn1cc(C(=O)c2cccc(Cl)c2)cc1/C=N\O -2.98%, CC(=O)c1ccc(OC(=O)CN2C(=O)c3ccccc3C2=O)cc1 14.1%, O=C(NC(=S)N1CCN(c2ccc(F)cc2)CC1)c1cccs1 1.9%, O=S(=O)(c1cccs1)N1CCN(c2ccccc2)CC1 1.66%, S=C(NCCc1ccccc1)N1CCCC1 7.81%, O=S(=O)(c1cccs1)N1CCN(c2ccc(Cl)cc2)CC1 2.25%, Oc1ccccc1N1CCN(C(=S)NCCc2ccccc2)CC1 7.92%, O=C(CCC(=O)N1CCN(c2cccc(Cl)c2)CC1)c1cccs1 1.82%, O=C(NC(=S)N1CCCCC1)c1cccs1 9.19%, CC(=O)c1ccc(N2CCN(C(=O)CCC(=O)c3cccs3)CC2)cc1 4.57%, CN1CCN(CCc2nc3cc(NC(=O)COc4ccc([N+](=O)[O-])cc4)ccc3n2C)CC1 16.7%, O=C(NCC1CCCO1)c1cn(-c2ccccc2)nc1-c1ccc(F)cc1 (stereo not drawn) 27.6%, COc1cc(S(=O)(=O)N2CCOCC2)cc(C(=O)c2nccn2C)c1OC -1.37%, CN(C(=O)COC(=O)CNC(=O)c1ccc(C(C)(C)C)cc1)c1c(N)n(Cc2ccccc2)c(=O)[nH]c1=O 6.23%, COc1cnc(-c2ccccn2)nc1Oc1cccc(Cl)c1 30.5%, Cc1ccc(-n2cccc2/C=C2/NC(=O)N(CC(=O)Nc3cccc(C)c3)C2=O)cc1 10.3%, Cc1cccc(NC(=O)CN2C(=O)N/C(=C\c3cccn3-c3cccc(C(=O)O)c3)C2=O)c1 3.89%, COC(=O)C1CCN(Cc2ccc(C)cc2)CC1 3.14%, N#C/C(=C/Nc1ccccc1F)S(=O)(=O)c1ccc(Cl)cc1 -5.3%, COc1ccc(-c2cnnn2-c2ccc(NC(=O)/C=C/c3ccc(OC)c(OC)c3)cc2)cc1 4.37%, CC(Oc1ccc(Cl)cc1Cl)C(=O)NCCCN(C)C (stereo not drawn) 13.2%, O=C(O)c1ccc(-c2ccc(OS(=O)(=O)c3ccccc3F)cc2)cc1 -2.26%, O=C(O)Cc1ccc(O)c(F)c1 11.8%, CC(=O)Nc1ccc(S(=O)(=O)N2CCN(Cc3cccnc3)CC2)cc1 0.357%, Cc1scc(C(=O)NNC(=S)NCC2CCCO2)c1-c1ccccc1 (stereo not drawn) 11.4%, Cc1nnc(C)n1/N=C/c1ccc(O)cc1 -1.45%, CCN=c1scc(-c2ccco2)n1/N=C/c1ccc(OC)c(O)c1 19.6%, CN=c1scc(C)n1/N=C/c1ccc(O)c(O)c1O 7.3%, CCN=c1scc(-c2ccco2)n1/N=C/c1ccc(O)cc1 11.2%, CN=c1scc(C)n1/N=C/c1ccc2c(c1)OCO2 11.5%, CN=c1scc(-c2cccs2)n1/N=C/c1ccccc1O 6.26%, CC1Oc2ccccc2N(CC(=O)N2CCCC2)C1=O (stereo not drawn) 2.95%, O=C1Cn2c(nc3ccccc32)N1c1ccccc1F 5.32%, Cc1cc[n+](CC(=O)Nc2ccccc2)cc1 -1.49%, COc1ccc(Nc2nc(N)c([N+](=O)[O-])c(NCc3ccccc3)n2)cc1 2.61%, CCCC12CN(C(=O)c3ccc(OC)cc3)CC(C)(CN(C(=O)c3ccc(OC)cc3)C1)C2=O 14.8%, COc1ccc(CONc2ncnc3nonc23)cc1[N+](=O)[O-] 24.5%, O=c1cc(-c2ccc(O)cc2)oc2cc(O)cc(O)c12 5.06%, O=c1cc(-c2ccccc2)oc2cc(O)cc(O)c12 3.39%, O=c1c(O)c(-c2cc(O)c(O)c(O)c2)oc2cc(O)cc(O)c12 14.3%, O=c1c(O)c(-c2ccc(O)cc2)oc2cc(O)cc(O)c12 2.71%, Cc1cccc(/C=C2\CCC(C3CCCC3)C2=O)c1 (stereo not drawn) 1.68%, CCN(CC)C(=O)c1cc(Cl)ccn1 -2.78%, O=C(NCC1CCCO1)c1cc(S(=O)(=O)Nc2ccc(Br)cc2)ccc1Cl (stereo not drawn) -4.53%, COC(=O)C1C(=O)NC(SC)=C(C#N)C1c1ccccc1F (stereo not drawn) 10.2%, CCOC(=O)C1C(=O)NC(SC)=C(C#N)C1c1ccccc1F (stereo not drawn) 13.4%, COc1ccccc1/C=C(/C(=O)OCC(=O)Nc1cc(C)ccc1C)c1ccccc1 5.11%
